Test systems include OVCAR-8 ovarian; SK-OV-3 ovarian; IGROV1 ovarian; OVCAR-3 ovarian; HS 578T breast; NCI/ADR-RES ovarian; OVCAR-5 ovarian; OVCAR-4 ovarian.
Experiment in all cases: NCI-60 one-dose screen, 48 h (100 = growth as untreated, 0 = no growth, -100 = all killed)
A further experiment concerns SR leukemia. The note with it: 10 µM unless noted.
In a further experiment the test system is RPMI-8226 leukemia. The note with it: 10 µM unless noted.

Consider twelve molecules from PubChem BioAssay (NCI).

“And” between values parts separate entries of the source, which are not always exact repeats. Equal values may be shown once. Compounds without any hit were thinned out: in the full panel of roughly 83,000, 20% have a hit.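 48-hour exposure, single concentration, 96-well plates; percent growth endpoint where 0 means no net growth. Active: below 10.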 The source made the active and inactive calls.

Consider `NNC(=O)Nc1ccccc1`, for which the growth is 96.5% (inactive) with SR leukemia; 106% (inactive) with RPMI-8226 leukemia; 109% (inactive) with OVCAR-8 ovarian (10 µM unless noted); 105% (inactive) with SK-OV-3 ovarian (10 µM unless noted); 102% (inactive) in the experiment on IGROV1 ovarian (10 µM unless noted); 105% (inactive) in the experiment with OVCAR-3 ovarian (10 µM unless noted). The growth with HS 578T breast (10 µM unless noted) and with NCI/ADR-RES ovarian (10 µM unless noted) was 105% (inactive) in each case.
Regarding `Cc1ccc(N)cc1S(=O)(=O)O`, the growth in the experiment on SR leukemia was 89.6% (inactive) and 90.4% (inactive); in the experiment on OVCAR-8 ovarian (10 µM unless noted), 108% (inactive) and 100% (inactive); with OVCAR-5 ovarian (10 µM unless noted), 108% (inactive) and 125% (inactive); in the experiment on OVCAR-4 ovarian (10 µM unless noted), 104% (inactive); with SK-OV-3 ovarian (10 µM unless noted), 106% (inactive) and 116% (inactive); with IGROV1 ovarian (10 µM unless noted), 109% (inactive) and 113% (inactive). For the same molecule, the growth is 108% (inactive) and 117% (inactive) in the experiment with OVCAR-3 ovarian (10 µM unless noted); 100% (inactive) and 94.9% (inactive) in the experiment with HS 578T breast (10 µM unless noted); 106% (inactive) and 113% (inactive) in the experiment on NCI/ADR-RES ovarian (10 µM unless noted).
Consider `N=c1sc2ccccc2n1CC(=O)O`, for which the growth was 106% (inactive) in the experiment on SR leukemia; 4.81% (active) in the experiment on OVCAR-8 ovarian (10 µM unless noted); 110% (inactive) with OVCAR-5 ovarian (10 µM unless noted); 106% (inactive) in the experiment with SK-OV-3 ovarian (10 µM unless noted); 107% (inactive) with IGROV1 ovarian (10 µM unless noted); 114% (inactive) in the experiment with OVCAR-3 ovarian (10 µM unless noted). Moreover, the growth was 92% (inactive) in the experiment on HS 578T breast (10 µM unless noted) and 108% (inactive) in the experiment on NCI/ADR-RES ovarian (10 µM unless noted).
Turning to `Cc1nc(Nc2ccc(Cl)cc2)c2cnn(-c3ccccc3)c2n1`, the growth was 101% (inactive) with SR leukemia; 104% (inactive) in the experiment with OVCAR-8 ovarian (10 µM unless noted); 108% (inactive) with OVCAR-5 ovarian (10 µM unless noted); 116% (inactive) with SK-OV-3 ovarian (10 µM unless noted); 112% (inactive) in the experiment with IGROV1 ovarian (10 µM unless noted); 106% (inactive) in the experiment with OVCAR-3 ovarian (10 µM unless noted). Moreover, the growth is 97.9% (inactive) in the experiment on HS 578T breast (10 µM unless noted) and 98.2% (inactive) in the experiment on NCI/ADR-RES ovarian (10 µM unless noted).
With `Cc1cc(Cl)nc(Nc2ccccc2)n1`, the growth is 97.7% (inactive) in the experiment with SR leukemia; 102% (inactive) in the experiment with OVCAR-8 ovarian (10 µM unless noted); 103% (inactive) in the experiment on OVCAR-5 ovarian (10 µM unless noted); 100% (inactive) in the experiment on OVCAR-4 ovarian (10 µM unless noted); 102% (inactive) in the experiment on SK-OV-3 ovarian (10 µM unless noted); 100% (inactive) in the experiment with IGROV1 ovarian (10 µM unless noted). For the same molecule, the values for the growth in the experiment with OVCAR-3 ovarian (10 µM unless noted), with HS 578T breast (10 µM unless noted) and in the experiment on NCI/ADR-RES ovarian (10 µM unless noted) were 95.5% (inactive), 99.6% (inactive) and 100% (inactive), respectively.
On to `CCOC(=O)C(N)Cc1cc(I)c(O)c(I)c1` (configuration not stated), for which the growth in the experiment with RPMI-8226 leukemia is 96.4% (inactive) and 107% (inactive); with OVCAR-8 ovarian (10 µM unless noted), 110% (inactive) and 104% (inactive); in the experiment with OVCAR-5 ovarian (10 µM unless noted) it was 109% (inactive) and 107% (inactive); with OVCAR-4 ovarian (10 µM unless noted) it was 108% (inactive) and 107% (inactive); with SK-OV-3 ovarian (10 µM unless noted) it was 107% (inactive) and 96.6% (inactive); in the experiment on IGROV1 ovarian (10 µM unless noted), 115% (inactive) and 104% (inactive). The growth in the experiment with OVCAR-3 ovarian (10 µM unless noted) was 113% (inactive) and 102% (inactive); with HS 578T breast (10 µM unless noted) it was 107% (inactive); in the experiment with NCI/ADR-RES ovarian (10 µM unless noted), 98.8% (inactive) and 101% (inactive).
As for `CCN(C)c1ccccc1`, the growth in the experiment with SR leukemia was 93.3% (inactive); in the experiment on OVCAR-8 ovarian (10 µM unless noted), 98.2% (inactive); in the experiment with OVCAR-4 ovarian (10 µM unless noted), 109% (inactive); in the experiment with SK-OV-3 ovarian (10 µM unless noted), 89.6% (inactive); with IGROV1 ovarian (10 µM unless noted), 113% (inactive); with OVCAR-3 ovarian (10 µM unless noted) it was 108% (inactive). Moreover, the results for the growth in the experiment on HS 578T breast (10 µM unless noted) and in the experiment on NCI/ADR-RES ovarian (10 µM unless noted) were 96.2% (inactive) and 97.3% (inactive), respectively.
Regarding `CCOC(=O)C1=CC(=O)CC(C)(C)O1`, the growth in the experiment with SR leukemia is 82.1% (inactive) and 114% (inactive); in the experiment on OVCAR-8 ovarian (10 µM unless noted) it was 114% (inactive) and 106% (inactive); in the experiment with OVCAR-5 ovarian (10 µM unless noted) it was 110% (inactive) and 101% (inactive); in the experiment with OVCAR-4 ovarian (10 µM unless noted), 128% (inactive) and 117% (inactive); in the experiment with SK-OV-3 ovarian (10 µM unless noted), 108% (inactive) and 114% (inactive); in the experiment on IGROV1 ovarian (10 µM unless noted), 103% (inactive) and 120% (inactive). Moreover, the growth in the experiment with OVCAR-3 ovarian (10 µM unless noted) is 118% (inactive) and 96.9% (inactive); in the experiment on HS 578T breast (10 µM unless noted), 117% (inactive); in the experiment on NCI/ADR-RES ovarian (10 µM unless noted) it was 96.9% (inactive) and 110% (inactive).
As to `COc1cc2oc3cc(=O)cc4oc(-c5ccccc5)cc(c2c2c1CCC(c1ccccc1)O2)c43` (configuration not stated), the growth was 61.4% (inactive) in the experiment with RPMI-8226 leukemia; 87% (inactive) with OVCAR-8 ovarian (10 µM unless noted); 106% (inactive) with OVCAR-5 ovarian (10 µM unless noted); 84.8% (inactive) with OVCAR-4 ovarian (10 µM unless noted); 92.8% (inactive) with SK-OV-3 ovarian (10 µM unless noted); 70.3% (inactive) in the experiment with IGROV1 ovarian (10 µM unless noted). The growth in the experiment with OVCAR-3 ovarian (10 µM unless noted) was 106% (inactive); in the experiment with HS 578T breast (10 µM unless noted) it was 65.7% (inactive); in the experiment on NCI/ADR-RES ovarian (10 µM unless noted) it was 86.6% (inactive).
For `CC(=O)Nc1ccc(OC(C)=O)cc1`, the growth was 115% (inactive) in the experiment with SR leukemia; -25.4% (active) and 104% (inactive) in the experiment on RPMI-8226 leukemia; 8% (active) and 101% (inactive) with OVCAR-8 ovarian (10 µM unless noted); 98.7% (inactive) with OVCAR-4 ovarian (10 µM unless noted); -4.1% (active) and 121% (inactive) in the experiment with SK-OV-3 ovarian (10 µM unless noted); 23.7% (inactive) and 113% (inactive) in the experiment with IGROV1 ovarian (10 µM unless noted). The growth was 2.02% (active) and 113% (inactive) in the experiment on OVCAR-3 ovarian (10 µM unless noted); 29.7% (inactive) and 118% (inactive) in the experiment on HS 578T breast (10 µM unless noted); -11.9% (active) and 106% (inactive) in the experiment on NCI/ADR-RES ovarian (10 µM unless noted).
Take `O=[N+]([O-])c1ccc(N/N=C/C2CCCCCC2)c([N+](=O)[O-])c1`: the growth was 90.3% (inactive) with RPMI-8226 leukemia; 102% (inactive) in the experiment on OVCAR-8 ovarian (10 µM unless noted); 99.1% (inactive) in the experiment with OVCAR-5 ovarian (10 µM unless noted); 98.5% (inactive) in the experiment with OVCAR-4 ovarian (10 µM unless noted); 102% (inactive) in the experiment on SK-OV-3 ovarian (10 µM unless noted); 91% (inactive) with IGROV1 ovarian (10 µM unless noted). Further, the growth in the experiment with OVCAR-3 ovarian (10 µM unless noted) is 99.8% (inactive); in the experiment on HS 578T breast (10 µM unless noted), 96.9% (inactive); in the experiment on NCI/ADR-RES ovarian (10 µM unless noted) it was 104% (inactive).
In the case of `CS/C(=C\c1ccc(C(=O)c2ccc(C)cc2)n1C)S(C)=O` (configuration not stated), the growth is 30.9% [100 µM] (inactive) with SR leukemia; 91% (inactive) with OVCAR-8 ovarian (10 µM); 82.3% (inactive) in the experiment on OVCAR-8 ovarian (100 µM); 105% (inactive) in the experiment on OVCAR-5 ovarian (10 µM); 102% (inactive) with OVCAR-5 ovarian (100 µM); 89% (inactive) in the experiment with OVCAR-4 ovarian (10 µM). Moreover, the growth with OVCAR-4 ovarian (100 µM) is 69.2% (inactive); in the experiment on SK-OV-3 ovarian (10 µM), 103% (inactive); in the experiment on SK-OV-3 ovarian (100 µM), 87.6% (inactive); with IGROV1 ovarian (10 µM), 93.2% (inactive); in the experiment on IGROV1 ovarian (100 µM), 82.9% (inactive); in the experiment on OVCAR-3 ovarian (10 µM), 114% (inactive). The growth in the experiment with OVCAR-3 ovarian (100 µM) is 69% (inactive); in the experiment on HS 578T breast (10 µM), 91.2% (inactive); in the experiment on HS 578T breast (100 µM), 90.6% (inactive); in the experiment with NCI/ADR-RES ovarian (10 µM), 76.8% (inactive); in the experiment on NCI/ADR-RES ovarian (100 µM), 52.7% (inactive).
